The supplement of paper PMC3334620
Whole data set: some 33,000 sequences, median “E-score (-0.5 to 0.5)” near -0.012, cut for the highest 2% near 0.29. This excerpt belongs to a sample that is enriched for the highest values.

Biological target: T1, Ybr033w (UniProt P38073)
T1 sequence: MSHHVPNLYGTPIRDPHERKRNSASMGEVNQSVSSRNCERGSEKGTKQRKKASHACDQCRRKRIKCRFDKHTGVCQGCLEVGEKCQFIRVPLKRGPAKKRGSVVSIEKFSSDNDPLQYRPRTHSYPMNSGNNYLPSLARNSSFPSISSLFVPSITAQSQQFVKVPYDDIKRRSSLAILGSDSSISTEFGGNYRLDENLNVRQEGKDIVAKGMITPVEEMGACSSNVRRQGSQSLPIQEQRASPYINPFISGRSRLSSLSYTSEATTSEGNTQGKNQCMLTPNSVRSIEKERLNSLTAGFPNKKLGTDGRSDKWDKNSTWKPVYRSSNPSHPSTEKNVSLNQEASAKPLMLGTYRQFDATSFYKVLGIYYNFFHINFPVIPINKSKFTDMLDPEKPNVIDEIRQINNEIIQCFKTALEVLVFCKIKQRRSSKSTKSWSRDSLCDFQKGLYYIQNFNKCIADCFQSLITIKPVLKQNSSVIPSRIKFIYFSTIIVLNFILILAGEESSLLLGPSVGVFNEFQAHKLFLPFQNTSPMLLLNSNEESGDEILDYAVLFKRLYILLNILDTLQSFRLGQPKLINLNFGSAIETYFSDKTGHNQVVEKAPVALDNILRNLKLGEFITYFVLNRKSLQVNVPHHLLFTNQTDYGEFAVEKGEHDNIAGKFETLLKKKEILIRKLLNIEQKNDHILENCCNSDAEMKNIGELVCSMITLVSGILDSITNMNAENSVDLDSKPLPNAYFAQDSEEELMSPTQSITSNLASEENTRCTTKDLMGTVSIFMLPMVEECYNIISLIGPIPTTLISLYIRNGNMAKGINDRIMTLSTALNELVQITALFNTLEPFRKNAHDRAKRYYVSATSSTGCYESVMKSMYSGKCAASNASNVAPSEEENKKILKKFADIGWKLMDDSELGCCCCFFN
Test: PBM E-score (8-mer binding enrichment) (E-score (-0.5 to 0.5)); higher = stronger / more preferred TF binding
Settings: protein concentration: 200 nM; construct: GST-full length
Method in brief: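 Universal all-10-mer Agilent arrays, fresh or stripped once, were converted to double-stranded form by primer extension. GST-tagged yeast transcription factors from PURExpress in vitro transcription/translation, full-length or DNA-binding domain only, were applied at about 100-200 nM and detected with fluorescent anti-GST. After masliner normalisation, the Universal PBM Analysis Suite scored each ungapped eight-base word together with its reverse complement by E-score.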

Row | Sequence | PBM E-score
1 | AATATTGC | 0.223
2 | AAAAACAA | 0.321
3 | AATTAATA | 0.429
4 | CATATTGA | 0.0393
5 | AGTTCTAC | 0.0539
6 | AACATACA | 0.179
7 | GTAATAAA | 0.198
8 | ACCAAGCC | -0.0301
9 | CGCCAGAG | -0.045
10 | AACTAATG | 0.29
11 | ACAATATA | 0.264
12 | ACTTGATG | 0.218
13 | TCCAATCA | 0.0621
14 | CCTAGGAC | -0.087
15 | ATTAATTC | 0.291
16 | AATATTGT | 0.298
17 | CGTGGGCC | -0.155
18 | AGTTGGAA | 0.124
19 | AAAGATCG | -0.0193
20 | TAGCAATA | 0.16
21 | ATTACAGC | -0.21
22 | CGCGAGTC | -0.0881
23 | GCGCACAA | -0.0152
24 | ATATGCAT | 0.02
25 | CGTTCTTC | 0.0897

Row | Sequence | PBM E-score
26 | TTCCGGAA | 0.316
27 | CAGAAAAA | 0.0895
28 | ATATTACC | 0.227
29 | AATTTATG | 0.317
30 | ACATGACC | -0.186
31 | ATAGCGCA | 0.0412
32 | CATTTCTC | 0.176
33 | GATATATC | 0.226
34 | ATTAGATA | 0.222
35 | CTATTTTC | 0.284
36 | ATAATCAA | 0.229
37 | AAAATATC | 0.304
38 | TAATCCGA | 0.326
39 | AAATCGGC | -0.158
40 | ACTGCGAA | -0.0623
41 | ATATTTAC | 0.215
42 | AAAAATTA | 0.302
43 | AATATTGA | 0.329
44 | ACGAAGAC | -0.177
45 | AATACATC | 0.297
46 | GACCTATA | 0.189
47 | CTTATATC | 0.146
48 | CGGTTGCA | -0.122
49 | GGCATAAA | 0.167
50 | AAATTTAA | 0.29

Row | Sequence | PBM E-score
51 | ACAATATC | 0.293
52 | GACACACC | -0.0728
53 | AACCTGCC | -0.0858
54 | GGGTGAAA | 0.0993
55 | CACAGCCA | -0.174
56 | GTCTATCA | 0.0657
57 | CGTAATAA | 0.154
58 | AAAACTTA | 0.362
59 | CCAGGTAG | -0.0963
60 | AAAAGTTA | 0.288
61 | ATGAACTC | 0.0731
62 | ATTACTCG | 0.132
63 | CTGTTCCA | 0.0353
64 | GATGTTCA | -0.079
65 | AAGTACTG | 0.112
66 | AAATTGTA | 0.22
67 | ATAATCCA | 0.327
68 | CTAAATTC | 0.204
69 | ATATGATA | 0.347
70 | ACTATATC | 0.229
71 | AAATTAAT | 0.314
72 | TCCATCAA | 0.312
73 | CAAAGTAA | 0.186
74 | AAATTCAG | 0.204
75 | AATAATGG | 0.162

Row | Sequence | PBM E-score
76 | AGACAAAT | 0.129
77 | TAGGAATA | 0.194
78 | ATCCATAG | -0.0877
79 | AGAAAGTC | 0.173
80 | GAGCCCTA | -0.201
81 | CATTATTC | 0.213
82 | CAATTTCC | 0.195
83 | AATGATCC | 0.421
84 | TTAGATAA | 0.218
85 | CATATTTA | 0.28
86 | CGCTCATC | -0.0261
87 | AATATCAC | 0.239
88 | ATATTGAG | 0.259
89 | AGAAATTA | 0.352
90 | GATAAAAA | 0.278
91 | CCGACCAA | -0.0529
92 | AATCACCG | -0.0481
93 | TAAATAGA | 0.0889
94 | AATCCAGC | 0.0372
95 | GAATAACC | 0.113
96 | TACACTAA | 0.0217
97 | GTGGATTA | 0.164
98 | TATATATA | 0.28
99 | AGTATTAG | 0.174
100 | TCAAGAGA | 0.0989

Row | Sequence | PBM E-score
101 | AGCTGGTA | -0.142
102 | CATTCCGA | 0.15
103 | TAACGGAA | 0.153
104 | AGTAAGAC | -0.00585
105 | AGTATTCA | 0.142
106 | CCACTTGC | -0.0925
107 | AATTATCG | 0.308
108 | AATTTAAG | 0.211
109 | CGAATTCA | -0.00151
110 | CCATTTAG | -0.056
111 | AGTATTCC | 0.161
112 | TAGCTTGA | -0.0114
113 | AACAAATA | 0.285
114 | ATTCCGAA | 0.32
115 | AATATAAA | 0.344
116 | CATAGCTC | -0.153
117 | GGCTGTCA | -0.0424
118 | ACTATTAA | 0.325
119 | CATATTCA | 0.0595
120 | GGATCTAA | -0.0711
121 | CAATTAAC | 0.224
122 | GGTCCGAA | -0.0173
123 | AGCACAAG | -0.0143
124 | AAGATATA | 0.323
125 | GAAATACA | 0.14

Row | Sequence | PBM E-score
126 | TTAAACAA | 0.226
127 | GCTGCTAC | -0.175
128 | AGGTCTTG | -0.128
129 | AGGTAGGC | -0.147
130 | AAATATCA | 0.252
131 | TGGGGAAA | 0.0688
132 | GGGACCCC | -0.33
133 | ACGGGAGT | 0.0679
134 | AATGATTA | 0.251
135 | GAAGAACC | 0.248
136 | CAGCCTAG | 0.0256
137 | GTTGCAAA | 0.231
138 | ACGAATAA | 0.0842
139 | CACGACAA | -0.0495
140 | CTATTAAC | 0.268
141 | CCGGGCAG | -0.122
142 | CTATTCCC | -0.043
143 | ACGCCCCT | -0.389
144 | CACAGTCG | -0.125
145 | ATGGAAAT | 0.175
146 | AAGGGCAG | -0.151
147 | CGAATAGA | -0.0851
148 | GGCCTAAC | -0.013
149 | CACATATA | 0.0859
150 | GACTTATC | -0.152

Row | Sequence | PBM E-score
151 | ATTTAATC | 0.352
152 | GCTAGTAA | -0.014
153 | AAATTGAA | 0.127
154 | ATATATCA | 0.0628
155 | AAAGATCA | 0.173
156 | GACATTCA | 0.0222
157 | ATATCAGA | 0.289
158 | AGTTTATG | 0.2
159 | ATGAACTA | 0.303
160 | GGCTAGGA | -0.106
161 | ACAACCAC | 0.0628
162 | GTCCTTCA | -0.0408
163 | AATACTCC | 0.0328
164 | ACAGCTGC | -0.0919
165 | ACTTGGAG | -0.0202
166 | TATGTCAA | 0.318
167 | ACTTTTAC | 0.327
168 | ATAATTAA | 0.414
169 | AGTGGTAG | 0.0179
170 | CTTAATAC | 0.136
171 | AAGTCCAC | -0.0692
172 | CAACCACA | 0.0032
